These results are taken from PubChem BioAssay (NCI).

Assay in all cases: NCI-60 one-dose screen, 48 h (100 = growth as untreated, 0 = no growth, -100 = all killed)
The subject of test [1] is HOP-92 NSCLC. The settings on record: 10 µM unless noted.
Test [2] deals with COLO 205 colon. The settings on record: 10 µM.
Test [3] relates to K-562 leukemia. The conditions noted are these: 10 µM unless noted.
The test system of test [4] is U251 CNS. The conditions noted are these: 10 µM unless noted.
Test [5] has as its system LOX IMVI melanoma. The conditions noted are these: 10 µM unless noted.
Test [6] deals with EKVX NSCLC. The conditions noted are these: 10 µM unless noted.
Test [7] deals with TK-10 renal. The conditions noted are these: 10 µM unless noted.
Test [8] has as its system CAKI-1 renal. The settings on record: 10 µM unless noted.
In test [9] the test system is CCRF-CEM leukemia. The settings on record: 10 µM unless noted.
Test [10] relates to SK-OV-3 ovarian. The settings on record: 10 µM unless noted.
The test system of test [11] is IGROV1 ovarian. The conditions noted are these: 10 µM.
For test [12], the system named is HS 578T breast. The conditions noted are these: 10 µM unless noted.
Test [13] concerns BT-549 breast. The settings on record: 10 µM.
Test [14] has as its system SW-620 colon. The settings on record: 10 µM unless noted.
For test [15], the system named is HCT-116 colon. The conditions noted are these: 10 µM unless noted.
The subject of test [16] is NCI-H522 lung. The settings on record: 10 µM unless noted.
Test [17] deals with MOLT-4 leukemia. The settings on record: 10 µM.
Test [18] deals with SR leukemia. The settings on record: 10 µM.

The structures appear in SMILES notation. The panel holds about 83,000 compounds, 20% with a hit somewhere; the sample as a whole holds those more often.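 Step 1: grow cells in 96-well plates. Step 2: add test compound at a single concentration. Step 3: incubate 48 h. Step 4: record percent growth.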 Unmarked numbers belong to inactive results. Calls of active or inactive are those of the source. How the source made its calls: active means growth percent below 10; inactive means the rest.

As for `CC(=O)Oc1ccc(Cl)cc1`, the growth in test [1] is 91.1%; in test [2], 107%; in [3] it was 94.5%; in test [4] it was 97.8%; in test [5], 90.5%; in test [6], 101%. Also, the growth in test [7] was 97%; in test [8], 90.5%; in test [9] it was 104%; in test [10] it was 98.1%; in test [11] it was 114%; in test [12] it was 90.3%. The growth in test [13] was 98.3%; in [14], 89.9%; in test [15] it was 95.3%.
Regarding `COC(=O)C(=[N+]=[N-])C(=O)OC`, the growth in [1] was 82.9%; in test [16], 94%; in [3], 95.5%; in [4], 104%; in test [5] it was 103%; in test [7] it was 92.5%. In addition, the growth was 109% in test [8]; 61.4% in test [9]; 105% in [17]; 100% in test [18]; 101% in test [10]; 110% in [11]. Moreover, the growth in test [12] is 121%; in [13], 103%; in test [14], 100%; in test [15] it was 94.2%.
In the case of `COc1ccc(C(=O)c2ccc([As]=O)cc2)cc1` (configuration not stated), the growth in [1] was -96.1% (active); in test [16], -84.1% (active); in test [3], 0.914% (active); in [5] it was -97.1% (active); in test [6], -98.1% (active); in [7], -100% (active). Moreover, the growth is -98.7% (active) in [8]; -25.1% (active) in [9]; -24.5% (active) in test [17]; -23.8% (active) in [18]; -99.8% (active) in test [10]; -29.3% (active) in test [11]. Moreover, the growth in test [12] is -1.54% (active); in [13], -99.6% (active); in test [15], -83.3% (active).
Regarding `CCCCCCCC(=O)OCC/C=C/C1OC1C1OC(=O)/C=C\C=C\c2nc(oc2C)/C=C(/C)CCC2OC2C1OC(=O)NC(C)=O` (configuration not stated), the growth in test [16] was -80.3% (active); in test [2], -90.3% (active); in test [4], -34.3% (active); in [5], -21.6% (active); in [6], -5.8% (active); in test [7] it was 1.86% (active). Also, the growth in test [8] was -6.91% (active); in test [11], -10.2% (active); in test [12], -1.2% (active); in test [13], -2.38% (active); in test [14] it was -65.4% (active); in test [15], -24.4% (active).
In the case of `Cc1cccc(N(C)c2cccc3c2C(=O)[Se]C3)c1C`, the growth is 81.4% in test [1]; 27.1% in test [2]; 48.2% in test [3]; 47% in [4]; 19.9% in [6]; 62.8% in test [7]. In addition, the growth in [8] is 70.1%; in [9], 56.1%; in [17], 67.9%; in test [18] it was 4.83% (active); in [10] it was 188%; in test [11], 28.2%. In addition, the growth in test [12] was 58.8%; in [13], 52.4%; in test [14], 67.1%; in test [15], 3.47% (active).
Regarding `ClCCN(CCCl)C(c1ccccc1)c1ccc(Cl)cc1` (configuration not stated), the growth in test [1] is 57.4%; in test [16] it was 65%; in test [2] it was 114%; in test [3], 42.6%; in test [4], 82.6%; in test [5], 81.3%. In addition, the growth is 102% in test [6]; 81.1% in [7]; 10.1% in test [8]; 15.3% in [9]; 5.67% (active) in test [18]; 109% in test [10]. Further, the growth in test [13] was 93.7%; in test [14] it was 51.6%; in [15], 79.5%.
Turning to `Cc1cccc(N=C2c3cc([N+](=O)[O-])ccc3-c3c2cc([N+](=O)[O-])cc3[N+](=O)[O-])c1`, the growth in test [2] was 98.5%; in test [3] it was 23.1%; in test [4] it was 40.3%; in test [5], 39.3%; in test [6], 75.4%; in test [7], 56.1%. Also, the growth in test [8] is 67.8%; in test [9], 21.4%; in [17], 27.5%; in [12], 101%; in test [13], 81.8%; in test [14], -54.9% (active). In [15], the growth is -0.611% (active).
As for `NC(=O)SCC(=O)Nc1ccc([As](=O)(O)O)cc1`, the growth is -9.01% (active) in test [16]; 75.6% in test [2]; 75.5% in test [3]; 44.4% in test [4]; 68.8% in [5]; 111% in test [6]. The growth in test [7] was 105%; in test [8] it was 109%; in [9], 59.3%; in test [17], 86.1%; in test [18], 100%; in test [10], 135%. Moreover, the growth in test [11] is 65.5%; in [12], 82.3%; in test [13] it was 92%; in [14] it was 73.9%.
In the case of `Nc1c(Br)cc([N+](=O)[O-])cc1[N+](=O)[O-]`, the growth is 120% in test [1]; 105% in [16]; 104% in [3]; 103% in test [5]; 93.6% in [6]; 92.8% in test [8]. The growth in test [9] is 118%; in [17], 97.2%; in test [18] it was 111%; in test [10], 107%; in test [12] it was 106%; in test [14], 103%. The growth in test [15] is 108%.
In the case of `CCC(CC)(c1ccccc1)C(OC(N)=O)c1ccccc1` (configuration not stated), the growth in test [16] was 78.6%; in test [3], 66%; in test [4] it was 82.1%; in test [8] it was 60.7%; in test [9] it was 88.9%; in test [17] it was 80.2%. The growth was 72.8% in test [18]; 73.4% in [11]; 88.2% in test [12]; 110% in test [13]; 62.4% in [15].
On to `C=CCC1(CC)C(=O)NC(=S)NC1=O`, for which the growth in test [1] is 80.6%; in [16] it was 93.5%; in test [3], 95.5%; in test [4], 101%; in test [5], 97.2%; in test [6], 105%. For the same compound, the growth in [7] was 111%; in test [9] it was 100%; in test [18] it was 96.7%; in test [10], 97.1%; in [11], 107%; in test [12] it was 102%. Further, the growth is 106% in test [13], 101% in test [14] and 108% in test [15].
